Assay results reported in PubChem BioAssay.
Unmarked numbers belong to inactive results. Activity calls are given as the source filed them. Cut-off read from the data, not from the text of the source, unless noted: active = inhibition above about 33%; inactive = the rest.

What was measured:
[1] = StAR promoter reporter inhibitors, counter-screen for LRH-1 inverse agonist project, cell-based, luminescence, high throughput (AID 651611; in the data active = inhibition above about 28%); settings: StAR promoter luciferase reporter counterscreen, at 3.6 µM, active compounds read high
[2] = target: Nuclear receptor subfamily 5 group A member 2 (Homo sapiens) (UniProt O00482); experiment: NR5A2 activity suppression in reporter cells – cell-based, luminescence, confirmation (AID 651613; in the data active = inhibition above about 42%;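 note: HEK293T cells co-transfected with LRH-1 and StAR promoter luciferase reporter; 0% = vehicle wells and 100% = parental cells lacking receptor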); settings: cell-based LRH-1 luciferase reporter, inverse agonism; at 3.6 µM; active compounds read high
Nuclear receptor subfamily 5 group A member 2 (Homo sapiens), sequence (O00482 whole entry, looked up): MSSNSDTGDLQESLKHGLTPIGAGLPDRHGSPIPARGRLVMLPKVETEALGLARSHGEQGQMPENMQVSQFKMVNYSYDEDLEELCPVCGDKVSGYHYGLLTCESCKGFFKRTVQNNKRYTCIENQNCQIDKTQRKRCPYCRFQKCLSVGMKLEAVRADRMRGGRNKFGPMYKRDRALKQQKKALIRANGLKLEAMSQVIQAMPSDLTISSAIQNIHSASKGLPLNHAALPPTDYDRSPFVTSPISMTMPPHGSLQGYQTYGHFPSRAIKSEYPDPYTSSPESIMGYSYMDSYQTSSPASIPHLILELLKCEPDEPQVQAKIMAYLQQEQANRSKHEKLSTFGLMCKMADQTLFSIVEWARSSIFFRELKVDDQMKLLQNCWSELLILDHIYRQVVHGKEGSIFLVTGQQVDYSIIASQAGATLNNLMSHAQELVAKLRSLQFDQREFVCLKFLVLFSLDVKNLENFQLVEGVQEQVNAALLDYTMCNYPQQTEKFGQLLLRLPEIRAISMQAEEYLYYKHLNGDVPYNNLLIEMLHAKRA

[3] = target: Steroidogenic factor 1 (Homo sapiens) (UniProt Q13285); experiment: inverse agonism at SF1 nuclear receptor – cell-based, luminescence, high throughput, counter-screen for LRH-1 inverse agonist project (AID 651614; in the data active = inhibition above about 44%;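 note: cells cotransfected with StAR promoter reporter and SF1 expression vector; 0% = vehicle on cells with receptor and 100% = vehicle on cells lacking receptor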); settings: cell-based SF1 luciferase reporter, at 3.6 µM, active compounds read high
Steroidogenic factor 1 (Homo sapiens), sequence (Q13285 whole entry, looked up, the tested form may be a part): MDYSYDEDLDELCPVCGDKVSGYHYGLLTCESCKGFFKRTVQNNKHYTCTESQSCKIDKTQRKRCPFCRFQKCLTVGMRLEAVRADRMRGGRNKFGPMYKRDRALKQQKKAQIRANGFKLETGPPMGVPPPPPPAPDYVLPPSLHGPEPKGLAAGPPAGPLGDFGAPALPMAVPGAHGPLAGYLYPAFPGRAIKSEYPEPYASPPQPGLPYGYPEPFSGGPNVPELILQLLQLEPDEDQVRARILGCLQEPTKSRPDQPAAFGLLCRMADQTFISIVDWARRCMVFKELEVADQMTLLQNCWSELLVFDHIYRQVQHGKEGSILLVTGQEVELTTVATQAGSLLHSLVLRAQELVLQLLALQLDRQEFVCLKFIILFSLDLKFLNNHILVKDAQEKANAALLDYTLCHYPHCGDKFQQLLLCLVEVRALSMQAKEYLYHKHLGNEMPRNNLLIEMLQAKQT

[4] = compounds suppressing VP16-driven luciferase signal – cell-based, luminescence, high throughput, counter-screen for LRH-1 inverse agonist project (AID 651615); settings: Gal4-VP16 luciferase reporter cells, at 3.6 µM, active compounds read high

Structure (SMILES) | inhibition [1] | inhibition [2] | inhibition [3] | inhibition [4]
COc1ccc(NC(=O)CSc2nc(N)c(-c3ccccc3)c(=O)[nH]2)cc1 | 9.25% | 63.2% (active) | 57.5% (active) | -7.75%
Cc1ccc(-n2nc(C)c(NC(=O)CCl)c2C)cc1 | 35.8% (active) | 47% (active) | 57.2% (active) | -120%
Cc1cc(OCC(=O)Nc2nccs2)c2c(C)cc(=O)oc2c1 | 16.2% | 66.6% (active) | 55.3% (active) | -19.8%
CC(=O)N1CCc2c(sc(NC(=O)c3ccc([N+](=O)[O-])o3)c2C(N)=O)C1 | 19.9% | 65.2% (active) | 65.3% (active) | -14.1%
Cc1nnc(SCC(=O)Nc2sc3c(c2C(N)=O)CCCC3)[nH]c1=O | 10.4% | 46.6% (active) | 29.9% | -3.51%
O=C(Nc1ccc(C(=O)N2CCOCC2)cc1)c1cccc([N+](=O)[O-])c1 | 1.39% | 48.4% (active) | 41.9% | -0.69%
COc1ccc(CCNC(=O)CSc2nc(O)c(CCC(C)C)c(=O)[nH]2)cc1OC | 2.2% | 61.7% (active) | 50.4% (active) | -12.8%
CCCc1cc(=O)oc2cc3occ(C)c3cc12 | -0.89% | 42.1% (active) | 37.8% | 1.16%
Cc1ccc(N2CC(C(=O)Nc3nc4ccc(S(C)(=O)=O)cc4s3)CC2=O)cc1C (centres undefined) | 11.2% | 44.6% (active) | 34.7% | -2.05%
CC(=O)C1=C(c2cccc([N+](=O)[O-])c2)N(C(C)=O)n2c(C)nnc2S1 | 5.25% | 58.4% (active) | 50.3% (active) | -4.12%
Cc1ccc(C(O)(C(=O)NN(C(=O)c2ccccc2)c2ccccc2)c2ccc(C)cc2)cc1 | 8.63% | 65.8% (active) | 62.9% (active) | 12.3%
O=C(NCc1cccc(C(F)(F)F)c1)c1cccc(Cl)c1Cl | 7.41% | 46.9% (active) | 48% (active) | 11.8%
COc1ccc(NC(=O)COC(=O)/C=C/C(=O)OCC(=O)Nc2ccc(OC)c(Cl)c2)cc1Cl | 6.28% | 50.8% (active) | 53.9% (active) | -16%
CCCN(CC(=O)Nc1ccc(C(N)=O)cc1)CC(=O)Nc1ccccc1C | 15.3% | 55.4% (active) | 53.9% (active) | 6.63%
COc1cc(-c2cc(NC=O)c3ncc(-c4ccc(C(C)=O)cc4)n3c2)ccc1O | 56.8% (active) | 64.4% (active) | 60.6% (active) | -49.1%
O=C(c1ccc([N+](=O)[O-])o1)N1CCN(c2nc3c(F)cc(F)cc3s2)CC1 | -14.9% | 60.2% (active) | 60.4% (active) | -0.11%
COc1ccc(CCNC(=O)COC(=O)C2CC2C)cc1 (centres undefined) | 3.36% | 47.1% (active) | 48.6% (active) | 2.63%
COc1ccc(OC)c(/C=N/N=C2\SCC(=O)N2Cc2ccco2)c1 | 10.7% | 57.4% (active) | 45.7% (active) | 5.2%
Cn1cc(Cl)c(C(=O)OCC(=O)Nc2ccc(S(N)(=O)=O)cc2)n1 | 10.9% | 55.2% (active) | 50.4% (active) | -12.4%
O=C(CSc1nnc(Cc2cccs2)n1-c1ccccc1)Nc1ccc2c(c1)OCCO2 | -2.83% | 34.8% | 31.1% | -2.43%
CCc1cccc2sc(N3CCN(C(=O)c4ccc([N+](=O)[O-])o4)CC3)nc12 | 3.02% | 57.7% (active) | 52.5% (active) | 17.4%
Cc1cc(C)c(SCCc2ccncc2)c(C)c1 | 5.23% | 63.7% (active) | 57.5% (active) | 34.3% (active)
CC(C)CNC(=O)COC(=O)c1c2c(nc3ccccc13)/C(=C/c1cccs1)CC2 | -15.9% | 4.19% | -12.8% | -8.73%
O=C(Nc1ccc(Cc2ccncc2)cc1)c1cc(F)c(F)cc1Cl | -0.62% | 44.2% (active) | 37.9% | 10.3%
CC(=O)Nc1cc(-c2ccc(S(C)(=O)=O)cc2)cn2c(-c3ccc(F)cc3)cnc12 | 17.4% | 53.4% (active) | 33.3% | -7.42%
CCN(Cc1ccccc1)c1ccc(/C=N/NS(=O)(=O)c2ccc(C)c([N+](=O)[O-])c2)cc1 | 10.9% | 40.7% | 61.3% (active) | 9.15%

Structure (SMILES) | inhibition [1] | inhibition [2] | inhibition [3] | inhibition [4]
O=C(N/N=C/c1c[nH]c2ccccc12)c1[nH]c2ccc(Br)cc2c1-c1ccccc1 | 52.3% (active) | 38% | 57% (active) | 33.6% (active)
CCOc1ccc(S(=O)(=O)Nc2cc(OC)ccc2OC)cc1 | 35.8% (active) | 54.4% (active) | 49.1% (active) | 22.6%
O=C(c1ccc(Cl)cc1)N1CCCCC(Cl)C1=O (centres undefined) | 20.5% | 56.1% (active) | 57.2% (active) | 1.69%
CN1CCN(c2ccc(S(=O)(=O)N3CCCCC3)cc2NC(=O)COc2ccc([N+](=O)[O-])cc2)CC1 | 2.36% | 59.6% (active) | 53.1% (active) | 4.16%
Cc1ccc(NC(=O)CCl)c(C)c1 | 35% (active) | 59.3% (active) | 63.2% (active) | -43.6%
O=[N+]([O-])c1ccc(Sc2nnnn2-c2ccccc2)c(Cl)c1 | 5.41% | 25.6% | 37.7% | -13%
Cc1c(C(C)C)c(=O)n(-c2ccc(S(=O)(=O)NC3CCCCC3)cc2)n1C | 23.7% | 60.6% (active) | 62.1% (active) | 47.9% (active)
O=C1CC(c2cccc([N+](=O)[O-])c2)c2ccc3ccccc3c2N1 (centres undefined) | 11.8% | 40.8% | 39.5% | 9.31%
CCc1c(C)nc(SCC(=O)Nc2ccc3c(c2)OCCO3)[nH]c1=O | 14.5% | 63.7% (active) | 54.7% (active) | -6.83%
COc1ccc(-c2c(-c3ccccc3)c(C(=O)C(=O)NCCCN(C)C)n3ccc4cc(OC)c(OC)cc4c23)cc1OC | 20.4% | 40.9% | 32.1% | 2.99%
CCn1c(CN2CCN(c3ccc(Cl)cc3)CC2)nc2ccccc21 | 2.05% | 46% (active) | 36.1% | 7.76%
C/C=C/c1ccc(OCCOc2ccc(C=O)cc2OC)c(OC)c1 | 11.4% | 44.7% (active) | 35.4% | 2.21%
Cc1ccc(C)c(NC(=O)CSc2nc3c(oc4ccccc43)c(=O)n2-c2ccccc2)c1 | 10.6% | 50.3% (active) | 46.7% (active) | -9.48%
CCOc1ccc(NC(=O)CN2CCN(CC(=O)Nc3ccc(OC)cc3)CC2)cc1 | 9.49% | 58.5% (active) | 56.2% (active) | 8.13%
COC(=O)c1ccc(NC(=O)CN2CCN(S(=O)(=O)c3cc(Cl)ccc3OC)CC2)cc1 | 9.56% | 60.3% (active) | 57.5% (active) | 7.76%
CCOc1ccc(NC(=O)CSc2nc3cccnc3n2CCOC)cc1 | 21.3% | 64.4% (active) | 62.1% (active) | -10.9%
COc1ccc(-n2c(/C=C(\C)O)nc(=O)c3c(C)cc(C)nc32)cc1 | 12.9% | 51.8% (active) | 37.2% | 16.7%
O=C(NC(NNc1ccc([N+](=O)[O-])cc1)(C(F)(F)F)C(F)(F)F)c1ccccc1Cl | 7.51% | 18.4% | 34.1% | 5.04%
C[C@H](CO)N1C[C@H](C)[C@H](CN(C)Cc2ccncc2)Oc2cc(-c3ccccc3F)ccc2S1(=O)=O | 12.8% | 64.6% (active) | 64.6% (active) | 11.1%
COc1ccc(CCNC(=O)CSc2ccc(NC(C)=O)cc2)cc1OC | 9.56% | 53.8% (active) | 53.4% (active) | -3.78%
O=S(=O)(c1ccc(-c2csc(Nc3ccc(F)cc3)n2)cc1)N1CCCC1 | 15.5% | 66.7% (active) | 56.4% (active) | 35.4% (active)
NC(=O)C1CCN(C(=O)COc2ccc3c4c(c(=O)oc3c2)CCCC4)CC1 | 12.7% | 59.3% (active) | 50.3% (active) | -6.57%
CCOCC(=O)Nc1ccc(S(=O)(=O)NCCc2ccccc2)cc1 | 10.5% | 48.3% (active) | 43.2% (active) | 11.4%
O=C(Nc1ccccc1)c1oc2ccccc2c1NC(=O)C1CC1 | 3.25% | 52.8% (active) | 50.5% (active) | 1.67%
CCOC(=O)c1c(NC(=O)/C=C/C(=O)O)sc(C)c1-c1ccc(Cl)cc1 | 6.09% | 59.2% (active) | 48.9% (active) | 5.25%
